Values without a mark were called inactive. Entries that show only a call come without a potency. Calls of active or inactive are those of the source. Calls come from the whole dose curve.
Target: Thyrotropin-releasing hormone receptor (Homo sapiens) (UniProt P34981)
Experiment: qHTS assay to identify small molecule agonists of the thyrotropin-releasing hormone receptor (TRHR) signaling pathway (AID 1346891);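 note: HEK293 cells expressing TRHR with calcium dye readout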
Settings: TRHR-HEK293 calcium fluorescence, agonist mode; series mostly up to 57.6 µM
Description: National Center for Advancing Translational Sciences [NCATS] NIH Chemical Genomics Center [NCGC] U.S. Environmental Protection Agency [EPA] National Institutes of Environmental Health Sciences [NIEHS] National Toxicology Program [NTP] Assay overview: Thyrotropin-releasing hormone (TRH) receptor (TRHR) is a G-protein-coupled receptor which binds the tripeptide thyrotropin releasing hormone. TRHR is found in the brain and, when bound by TRH, acts (through phospholipase C) to increase intracellular inositol trisphosphate. It plays a crucial role in the anterior pituitary where it controls the synthesis and secretion of thyroid stimulating hormone and prolactin. The TRHR-Hek293 assay is a cell-based assay, and it has the potential to screen G protein-coupled receptors. A compound/drug can either activate (agonist) or suppress (antagonist) GPCRs that can be monitored by levels of intracellular calcium. Using this assay, the Tox21 10K compound library was screened to identify potential TRHR agonists.
Assay Protocol Summary: The TRHR-Hek293 cells were dispensed at 1500cells/4uL/well in 1536-well black-clear bottom plates using a Multidrop dispenser. After the assay plates were incubated at a 37 C/5% CO2 incubator for 18 hours, 4 uL of Dye-Loading Solution was added to each well. The plates were incubated at 37 C for 2 hours. For agonist mode, 23 nL of compounds dissolved in DMSO, positive controls or DMSO only was transferred to the assay plate by a pin tool. The fluorescence intensity in the plates was measured using FDSS 7000EX kinetic plate reader for 3 min at 1 sec intervals. Each test compound was measured at 15 concentrations and in triplicates.

Chain of Thyrotropin-releasing hormone receptor (Homo sapiens) (P34981 whole entry, looked up): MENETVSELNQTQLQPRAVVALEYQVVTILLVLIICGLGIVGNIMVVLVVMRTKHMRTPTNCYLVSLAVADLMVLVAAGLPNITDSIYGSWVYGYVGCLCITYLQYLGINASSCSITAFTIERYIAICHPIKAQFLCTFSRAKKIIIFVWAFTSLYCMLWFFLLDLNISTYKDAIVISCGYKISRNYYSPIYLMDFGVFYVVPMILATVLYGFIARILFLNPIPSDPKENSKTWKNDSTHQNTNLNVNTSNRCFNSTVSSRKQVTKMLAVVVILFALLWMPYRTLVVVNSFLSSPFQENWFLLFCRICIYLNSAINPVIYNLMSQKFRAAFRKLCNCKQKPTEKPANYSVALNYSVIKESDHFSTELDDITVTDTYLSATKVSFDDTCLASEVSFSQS

Row | Compound | Potency | activation
1 | CCCCCC/C=C/C=O | inactive | –
2 | CC(C)CCCCCCOC(=O)c1ccc(C(=O)OCCCCCCC(C)C)c(C(=O)OCCCCCCC(C)C)c1 | inactive | –
3 | Cn1sccc1=O | inactive | –
4 | CCOC(=O)C1=C(C)NC(C)=C(C(=O)OC)C1c1cccc([N+](=O)[O-])c1 (stereo not given) | inactive | –
5 | CC(O)C1CCCCC1 (stereo not given) | inactive | –
6 | O=CNc1ccccc1 | inactive | –
7 | CCCCCCCCCCCCCCCC(=O)OC/C=C(C)/C=C/C=C(C)/C=C/C1=C(C)CCCC1(C)C | inactive | –
8 | Cc1cc(CC(=O)O)c(C)n1-c1ccc(Cl)cc1 | inactive | –
9 | CN(C(=O)CCCOc1ccc2[nH]c(=O)ccc2c1)C1CCCCC1 | inactive | –
10 | CNS(=O)(=O)Cc1ccc2[nH]cc(CCN(C)C)c2c1 | inactive | –
11 | CCOC(=O)CC(C)C | inactive | –
12 | CC(C)(C)c1ccc(OCC2CO2)cc1 (stereo not given) | inactive | –
13 | CCCCCC(CO)CCC (stereo not given) | inactive | –
14 | C=CC[N+]1([C@H]2C[C@H]3[C@@H]4CC[C@H]5C[C@H](OC(C)=O)[C@@H](N6CCCCC6)C[C@]5(C)[C@H]4CC[C@]3(C)[C@H]2OC(=O)CC)CCCCC1 | inactive | –
15 | O=[N+]([O-])c1cccc(Cl)c1Cl | inactive | –
16 | CCOc1ccc(NC(=O)CC(C)=O)cc1 | inactive | –
17 | CCCc1ccccc1 | inactive | –
18 | O=S1(=O)c2cccc3cccc(c23)N1CCCN1CCN(c2ccc(F)cc2)CC1 | inactive | –
19 | CCOC(=O)C1=NN(c2ccccc2)C(=O)C1 | inactive | –
20 | O=C(Nc1ccccc1)OCC(CN1CCCCC1)OC(=O)Nc1ccccc1 (stereo not given) | inactive | –

Row | Compound | Potency | activation
21 | CCOc1ccc2[nH]cc(C(=O)NCc3ccccc3)c(=O)c2n1 | inactive | –
22 | Cn1c(N)nc2nc[nH]c2c1=O | inactive | –
23 | CCCCOc1cc(C(=O)OCCN(CC)CC)ccc1N | inactive | –
24 | FC(F)(F)C(F)(F)C(F)(F)C(F)(F)C(F)(F)C(F)(F)CCI | inactive | –
25 | CCCCCCCCCC=O | inactive | –
26 | CCCCCCCC/C=C\CCCCCCCC(N)=O | inactive | –
27 | CC(C)CC=O | inactive | –
28 | Cc1cccc(OCCOc2cccc(C)c2)c1 | inactive | –
29 | CCCCCCOC(=O)CCC | inactive | –
30 | O=C(O)c1cn(C2CC2)c2cc(Cl)c(F)cc2c1=O | inactive | –
31 | CC(C)c1ccc2c(C(C)C)cc(C(C)C)c(S(=O)(=O)O)c2c1 | inactive | –
32 | COc1ccc2[nH]c(S(=O)Cc3ncc(C)c(OC)c3C)nc2n1 (stereo not given) | inactive | –
33 | CCN(CCO)CCCC(C)Nc1ccnc2cc(Cl)ccc12 (stereo not given) | – | 0.0624% [at 5.23 µM]
34 | C=C(C)C(=O)OCCOc1ccccc1 | inactive | –
35 | O=C1Nc2cc(Cl)ccc2Oc2ccccc21 | inactive | –
36 | NCCCOCCOCCOCCCN | inactive | –
37 | CCCCOCCOCCOCCOCCO | inactive | –
38 | COCCO | inactive | –
39 | CC(CN)CCCN (stereo not given) | inactive | –
40 | CCN(CC)CCOc1ccc2c(c1)C(=O)c1cc(OCCN(CC)CC)ccc1-2 | inactive | –

From PubChem BioAssay (Tox21)
